Sampled rows, rich in hits. Any-hit rate of the full collection: about 7.4%.
FLuc counter – counter-screen for miR-21 project: firefly luciferase inhibitors or activators; P08659; purified FLuc, Km substrates, luminescence inhibition; Potency, µM (top dose mostly 57.5 µM), for the others: at the highest dose activity change, negative = inhibition, most hits filed as inhibitors; hit rate 6.9% among 360,000; AID 588342;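 further: plate controls were vehicle for no effect and reference inhibitor for full effect; nearly all actives have a fitted effect of over 55% in size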
Target sequence (P08659 whole entry, looked up): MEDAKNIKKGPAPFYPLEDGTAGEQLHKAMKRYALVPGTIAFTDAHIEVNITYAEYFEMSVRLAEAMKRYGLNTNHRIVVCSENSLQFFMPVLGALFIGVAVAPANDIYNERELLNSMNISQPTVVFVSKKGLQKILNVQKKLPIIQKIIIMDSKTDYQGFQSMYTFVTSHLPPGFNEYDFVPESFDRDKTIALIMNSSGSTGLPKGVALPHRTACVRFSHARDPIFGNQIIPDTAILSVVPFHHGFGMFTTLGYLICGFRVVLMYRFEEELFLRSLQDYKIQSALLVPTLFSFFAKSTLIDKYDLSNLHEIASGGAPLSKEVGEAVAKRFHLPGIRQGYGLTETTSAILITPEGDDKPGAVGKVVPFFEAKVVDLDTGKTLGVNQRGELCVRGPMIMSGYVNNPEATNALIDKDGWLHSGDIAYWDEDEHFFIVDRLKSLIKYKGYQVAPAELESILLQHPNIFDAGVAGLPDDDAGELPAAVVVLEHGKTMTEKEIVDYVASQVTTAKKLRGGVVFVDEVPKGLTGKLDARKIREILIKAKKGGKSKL
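Biochemical qHTS of compounds, final roughly 60 µM downward over six points, against 10 nM purified firefly luciferase using Km concentrations of substrates (10 uM D-luciferin, 10 uM ATP) in Tris acetate pH 7.5 buffer; luminescence output.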
ELG1 genotoxic – inducers of genotoxicity in HEK293T ELG1-luciferase cells. HEK293T ELG1-luciferase reporter, luminescence, 16 h. hit rate 1.3% among 330,000. Potency, µM (series often up to 46 µM), for the others: at the top dose activity change, positive = activation, usual class: activators; further: % of control where 0% means no effect; nearly all actives have a fitted effect of over 60% in size
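Step 1: seed 2,000 HEK293T ELG1-luciferase cells per well. Step 2: add compound or DMSO, incubate 16 hr at 37 °C. Step 3: ONE-Glo, 30 min at room temperature, read luminescence.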
NPC1 promoter act – activates the NPC1 promoter. hit rate 2.4% among 320,000. Potency, µM (doses to about 9.22 µM), for inactives: top-dose activation, most hits filed as activators. Huh7 NPC1 promoter luciferase reporter, 24 h; further: % of control where 0% means no effect; nearly all actives have a fitted effect of over 60% in size
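Luminescence read-out of NPC1 promoter-driven luciferase in stably transfected Huh7 cells; compounds delivered in DMSO and left 24 h at 37C, 5% CO2, qHTS titration format.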
SMN2 splice enh – SMN2 splice variant enhancement | hit rate 2.8% among 210,000 | Potency, µM (top dose mostly 46.1 µM), for the others: at the top dose activity change, positive = activation, hits mostly activators | AID 1458 | HEK293 SMN2-luciferase splicing reporter, luminescence, 30-36 h; further: % of control where 0% means no effect; nearly all actives have a fitted effect of over 55% in size
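HEK293 cells carry an SMN2 minigene-luciferase reporter in which exon 7 inclusion puts luciferase in frame. Cells were seeded at 2000 cells/well, attached for 10-12 hours, then exposed to compounds for 30-36 hours at 37C before ONE-Glo luminescence.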
Rab9 promoter act – activates the Rab9 promoter; Huh7 Rab9 promoter-luciferase reporter, luminescence, 24 h; hit rate 2.8% among 320,000; Potency, µM (titrated, usually from 9.22 µM), for inactives: at the top dose activation, negative = inhibition, hits mostly activators; further: % of control where 0% means no effect; nearly all actives have a fitted effect of over 60% in size
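Using Huh7 cells stably transfected with Rab9 promoter–luciferase, compounds were incubated 24 h at 37 °C, 5% CO2; luciferase luminescence was read 10 min after reagent addition.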
An asterisk follows results filed as active; ? = inconclusive; . = no result given; [ ] = dose if it differs, or a comment. The call rests on the fitted dose curve; in most records, active means well fitted curve in the direction sought with a large enough effect; inconclusive means small, poorly fitted or top-dose-only effect, or another doubt; inactive means no such curve, though single readings can be large; an effect the other way counts as inactive or inconclusive. Potency means the concentration at half of the fitted maximal effect.

SMILES | FLuc counter | ELG1 genotoxic | NPC1 promoter act | SMN2 splice enh | Rab9 promoter act
O=C1/C(=C/N(C(=O)c2ccco2)c2ccc(Cl)cc2)Sc2ccccc21 | 0.135µM* | ? | ? | 14.1µM* | ?
Cc1c(O)cc2c(c1O)C(=O)CC(c1ccccc1)O2 (configuration not stated) | -18.9% | 3.3% | 1.2% | . | -1.6%
CC(=O)Oc1ccc(C(=O)Nc2cc(C)on2)cc1 | 15.1µM* | ? | ? | . | ?
COc1ccccc1OCCCCOc1ccccc1F | 13.5µM* | 7.8% | 25.3% | -9.3% | 27.1%
O=C(Oc1ccc(C(=S)N2CCOCC2)cc1)c1ccc(Br)cc1 | -0.1% | 0.7% | -1.1% | 20.9% | -0.7%
O=C(NC12CC3CC(CC(C3)C1)C2)c1cccc(OC(F)F)c1 | 15.1µM* | 0.2% | 25.3% | . | 1.9%[1.84 µM]
Nc1nc(-c2ccccc2)c(N=Nc2cccc3ccccc23)s1 | 26.9µM* | 0.4% | 1.2% | -27.9% | -3.2%
O=C(CC(=O)Nc1ccccn1)Nc1ccccn1 | 0.1% | 0.3% | 0.0% | -5.3% | -2.7%
Cc1nn(-c2ccc(N3CCCCC3)nn2)c(C)c1CCC(=O)Nc1ccc(F)c(F)c1 | 5.36µM* | 0.6% | 2.51µM* | . | 2.51µM*
COc1ccc2c(C)cc(SCC(=O)Nc3nsc(-c4ccccc4C)n3)nc2c1 | -9.5% | . | . | 3.2% | .
CCC(C)(C)C1CCC2(CC1)NC(=O)N(CC(=O)N(C)Cc1ccc3c(c1)OCCO3)C2=O (configuration not stated) | -1.0% | -5.0% | -7.1% | . | -8.7%
COc1ccc(C(=O)COC(=O)c2cncc(Br)c2)cc1 | ? | -2.2% | 1.0% | . | -4.3%
Cc1cc(C)c2c(n1)SCCN2C(=O)Nc1ccc(C(=O)Nc2cc(Cl)ccc2C)cc1 | 0.2% | . | . | . | .
CN(C)C(=O)c1c(NC(=O)c2ccccc2F)sc2c1CCCC2 | -5.1% | . | . | -11.2% | .
CN(C)c1ccc(/C=N/NC(=O)c2nnn(-c3nonc3N)c2COc2ccc(F)cc2)cc1 | 1.4% | 0.8% | -1.3% | . | -3.4%
COC(=O)/C(=C/c1ccc(OC)cc1)NC(=O)c1ccco1 | -1.5% | -0.1% | -1.5% | -5.7% | 1.4%
Cc1ccc(-c2cc(C(=O)NCC3CCCO3)c3ccccc3n2)cc1C (configuration not stated) | 6.75µM* | -5.7% | 5.9% | 15.6% | 2.7%
CCC(CO)Nc1ncnc2c1cnn2-c1ccc(OC)cc1 (configuration not stated) | 6.75µM* | 2.59µM* | 1µM* | 10µM* | 1µM*
O=c1[nH]c2ccccc2nc1CCc1ccccc1 | -8.6% | ? | ? | ? | 3.16µM*
CCOc1ccc(-c2nn[nH]n2)cc1OCC | 1.2% | 1.3% | -2.1% | 3.4% | 0.7%
COc1ccc(C(=O)/C=C/Nc2c(C)n(C)n(-c3ccccc3)c2=O)c(OC)c1 | -0.7% | 1.4% | -1.6% | 8.1% | -3.1%
Cn1cnnc1SCC(C)(C)NS(=O)(=O)c1ccc(Cl)cc1 | 2.1% | 0.1% | -5.5% | . | 0.5%
CCC(C)Nc1ncnc2c1cnn2Cc1ccc(Cl)cc1 (configuration not stated) | -1.4% | -6.1% | -3.7% | -12.6% | -3.1%
CCCC(=O)Nc1ccc(NC(=O)c2ccco2)c(OC)c1 | 15.1µM* | ? | ? | ? | ?
COc1cccc(-c2cc(C(=O)NCc3cccs3)no2)c1 | 4.78µM* | 23.1µM* | 3.16µM* | . | 3.16µM*
COC(=O)c1c(Oc2ccc(OC)cc2)nnc(-c2ccccc2)c1-c1ccccc1 | -17.6% | . | . | 12.9% | .
CC(C)c1ccc(-c2cc(C(=O)NN3CCN(C)CC3)c3ccccc3n2)cc1 | 0.601µM* | ? | ? | ? | ?
CC(C)S(=O)(=O)c1csc(NC(=O)Nc2cc(Cl)ccc2Cl)c1Cl | ? | -10.0% | 1.2% | . | -5.0%
CCCc1ccc2oc(C(=O)N(C)Cc3ccn[nH]3)c(C)c2c1 | 15.1µM* | 18.3µM* | ? | . | ?

Screening results deposited in PubChem BioAssay by National Center for Advancing Translational Sciences (NCATS).
